MEKK2 WT-MEK5 – raises or lowers MEK5 binding to wildtype human MEKK2 PB1 domain; Q9Y2U5; AID 1531; binding response (% of control), % at 10 µM; bead flow cytometry, Alexa488-MEK5 binding to MEKK2 WT; actives lie on both sides; 290,000 tested, 1.1% active; in the data active means binding response below about 67% or above about 130%
MEKK2 mut-MEK5 – signal of MEK5 binding to mutant human MEKK2 PB1 domain; bead flow cytometry, Alexa488-MEK5 binding to MEKK2 mutant; percent response, % at 10 µM; 290,000 tested, 0.35% active; in the data active means percent response above about 24%, passing the limit was not always enough
MEKK3 PB1 HTS – MEKK3-MEK5 PB1 interaction, increase or decrease; Q99759; bead-based flow cytometry, Alexa488-MEK5 binding to MEKK3; actives lie on both sides; 0 = blocked by unlabeled MEK5, 100 = vehicle; binding response (% of control), % at 10 µM; 290,000 tested, 1.4% active;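 active means binding response more than 3 SD above or below the average of its plate-row segment, actives on both sides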;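 further: Alexa488 bead fluorescence after subtracting the streptavidin-only scavenger bead signal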
Target sequence (Q99759 whole entry, looked up): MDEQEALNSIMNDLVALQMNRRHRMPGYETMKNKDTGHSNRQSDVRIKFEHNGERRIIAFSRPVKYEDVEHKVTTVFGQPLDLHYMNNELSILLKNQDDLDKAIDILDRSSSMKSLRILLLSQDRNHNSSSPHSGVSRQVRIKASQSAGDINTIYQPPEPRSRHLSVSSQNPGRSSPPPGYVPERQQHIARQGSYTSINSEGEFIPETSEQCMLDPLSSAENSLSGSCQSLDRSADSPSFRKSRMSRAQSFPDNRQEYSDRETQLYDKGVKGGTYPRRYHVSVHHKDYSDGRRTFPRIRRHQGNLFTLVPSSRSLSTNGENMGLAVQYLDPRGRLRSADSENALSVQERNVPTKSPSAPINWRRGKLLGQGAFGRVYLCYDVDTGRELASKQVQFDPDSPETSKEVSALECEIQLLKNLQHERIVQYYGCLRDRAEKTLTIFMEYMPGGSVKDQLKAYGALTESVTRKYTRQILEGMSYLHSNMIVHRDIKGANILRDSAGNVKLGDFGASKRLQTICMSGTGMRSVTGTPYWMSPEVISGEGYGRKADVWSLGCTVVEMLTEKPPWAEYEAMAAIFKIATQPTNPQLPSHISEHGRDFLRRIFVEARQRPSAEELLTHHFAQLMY
GRK2 aptamer HTS – human GRK2 inhibition via aptamer displacement; P25098; bead flow cytometry, FAM-aptamer displacement from GRK2; inhibition of aptamer binding, % at 10 µM; 330,000 tested, 0.59% active; AID 488847;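 active means inhibition of aptamer binding above 40%, roughly 3 SD of noise, on plates passing a quality check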;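 further: median bead fluorescence of bound FAM aptamer so fluorescent compounds give negative values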
GRK2 inh confirm – confirmation of human GRK2 inhibitors displacing RNA aptamer; shares compounds with GRK2 aptamer HTS; bead-bound GRK2, FAM-aptamer displacement, flow cytometry; aptamer displacement, % at 10 µM; 2,000 tested, 4% active; AID 504451;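 active means aptamer displacement above 40%, near three times the noise of non-fluorescent compounds, on plates passing quality checks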;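 further: negative values mostly reflect intrinsic compound fluorescence rather than true enhancement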
Aptamer quench SP – quenches fluorescent RNA aptamer, GRK2 hit artifact; shares compounds with GRK2 aptamer HTS; fluorescence response (% of DMSO), % at 10 µM; 2,000 tested, under 10 active; Carboxyfluorescein RNA aptamer on beads, flow cytometry quenching; stronger effect = lower value;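 active means compounds that quench the bead-bound fluorescent RNA probe, cutting fluorescence to under half of the solvent control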;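 further: counterscreen run without GRK2 so only probe quenching by compound is measured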
GRK2 confirm 2 – human GRK2 inhibition confirmation, cherry pick 2; inhibition of aptamer binding, % at 10 µM; shares compounds with GRK2 aptamer HTS; bead-bound GRK2, FAM-aptamer displacement, flow cytometry; 360 tested, under 10 active;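 active means inhibition of aptamer binding above 40%, about triple the noise seen with nonglowing compounds, on plates passing quality control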;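 further: negative values mostly come from compounds that fluoresce themselves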
FAM quench SP – aptamer fluorescence quenching in GRK2 counter-screen; fluorescence response vs DMSO, % at 10 µM; carboxyfluorescein RNA aptamer beads, flow cytometry quenching; stronger effect = lower value; 360 tested, under 10 active; shares compounds with GRK2 aptamer HTS; AID 588494;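 active means response vs DMSO under 50%, meaning signal dropped by over half, treated as fluorescence quencher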;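 further: labelled aptamer on streptavidin beads without GRK2 as a quench counter-screen; 100% = bead fluorescence of DMSO wells and lower means quenching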
An asterisk follows results filed as active; . = no result shown. Sampled rows, rich in hits. Any-hit rate of the full collection: about 2.5%.

SMILES	MEKK2 WT-MEK5	MEKK2 mut-MEK5	MEKK3 PB1 HTS	GRK2 aptamer HTS	GRK2 inh confirm	Aptamer quench SP	others
Cc1cc(N)ccc1-n1c(C)ccc1C	90	-7	91	3	.	.
Cc1ccnc(NC(=O)CCS(=O)(=O)c2ccccc2)c1	97	-1	101	14	8	97
O=C(CN1C2CCC1CC(NC(=O)NC1CCCCC1)C2)NC1CC1 (stereo not drawn)	72	-8	68	0	.	.
Cc1cc(C)nc(NN2C(=O)/C(=C/c3ccccc3)SC2=S)n1	109	7	106	10	.	.
Cn1nc(C(C)(C)C)c([N+](=O)[O-])c1C(=O)NCCO	100	-3	95	1	.	.
Cc1cc(C)cc(Nc2c(F)c(F)c(F)c(F)c2C(=O)O)c1	111	0	124	89*	-2	89
CN(C)C(CNC(=O)C1CCCN(C(=O)c2ccc(Cl)cc2)C1)c1ccco1 (stereo not drawn)	106	3	101	68*	-5	95
O=Cc1ccc(N2N=C(c3ccccc3)CC2c2ccccc2)cc1 (stereo not drawn)	83	-5	97	46*	6	95
O=C(Nc1ccc2c(c1)OCO2)Nc1ccc(Cl)cc1Cl	100	2	99	92*	-5	94
CC(C)OCC(O)CN1CCN(CCN2C(=O)c3cccc4cccc(c34)C2=O)CC1 (stereo not drawn)	100	3	101	0	.	.
COc1ccc2oc(C(=O)N(Cc3ccco3)Cc3cccs3)c(C)c2c1	.	.	.	80*	0	97
COc1ccccc1CNC(=O)C1COc2ccccc2O1 (stereo not drawn)	101	-1	97	52*	2	100
CC(=O)c1cccc(NC(=O)NCCc2c[nH]c3ccccc23)c1	58	-20	51	0	.	.
Cc1cc(C)c(S(=O)(=O)c2c(C)cccc2C)c(Cl)n1	108	7	103	81*	-1	100
CC(C)CNC(=S)N1CCN(Cc2ccc3c(c2)OCO3)CC1	105	3	105	4	.	.
CC(=O)N1CCc2c(sc(NC(=O)CCS(=O)(=O)c3ccc(C)cc3)c2C#N)C1	.	.	.	0	.	.	GRK2 confirm 2=24;FAM quench SP=100
COc1cc(/C=N\NC(=O)CNC(=O)C(c2ccccc2)c2ccccc2)ccc1O	98	5	103	3	.	.
COc1ccc(C(=O)NN2CC(O)=C(c3nc4ccccc4n3C)C2=N)cc1OC	94	11	102	0	.	.
Fc1cccc(Cl)c1Cn1ncc2ccccc21	103	13	111	0	.	.
COc1ccccc1N1CCN(CCCCOc2cccc3ccccc23)CC1	119	0	101	0	.	.
COc1ccc(NC(=O)c2ccccc2NC(=O)CSc2ccc(Cl)cc2)cc1	88	-20	78	47*	0	106
CCc1ccc(CN(C)CC(=O)Nc2ccc(S(=O)(=O)N3CCOCC3)cc2)cc1	.	.	.	99*	-2	104
CC(=O)C1=C(C)NC(=O)CC1c1ccccc1Cl (stereo not drawn)	98	-4	106	48*	-6	127
CC(=O)c1ccc(NC(=O)CSc2nnc(NC(=O)c3ccco3)s2)cc1	102	2	99	46*	.	.	GRK2 confirm 2=-17;FAM quench SP=99
CCCCNC(=O)CN1C(=O)NC2NC(=O)NC21 (stereo not drawn)	106	8	104	98*	3	97
O=C(N/N=C/c1ccc(Cl)cc1)c1ccc2c(c1)OCO2	104	3	106	59*	-9	120

Compound activity (PubChem)
